This note sets out measurements from PubChem BioAssay AID977607 (Broad Institute, 2014).

In all, about 1,500 compounds went through this assay and about 460 (31%) were called active. Roughly 1% stayed inconclusive and do not appear here. Only a sample is shown. Measured potencies and affinities stand elsewhere. Unmarked numbers belong to inactive results.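 Rule for the calls: active = curve reaches 40% activation over neutral controls at an AC40 no higher than the top valid tested concentration; inconclusive = no clear call, values can overlap the other calls; inactive = signal moving opposite to the expected increase, and the rest.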

The nature of the test: GLuc-reported insulin release enhancers, glucose-stimulated beta cells – cell-based, INS-1E, Gaussia luciferase, luminescence, cherry-pick, set 2, dose response (AID 977607).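 Note: 0% = median of the plate neutral control wells.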 To be noted: INS-1E GLuc insulin secretion reporter, 2-3 h, hits give high values; at 35 µM, 100% = signal doubled over neutral wells unless noted.
In the case of `CCN(c1ccccc1)c1nc(Cl)nc2c1cnn2C`, the max activation is 28.8%.

For `COc1ccc(-c2ccc(=O)n(CC(=O)NC3CCc4ccccc43)n2)cc1OC` (stereo not drawn), the max activation is 20.7% [at 11 µM, 100% = signal doubled over neutral wells]. For `COCc1ccc(C(=O)NC2CCSc3ccccc32)cc1` (stereo not drawn) the value was -17.7%.

`CCCc1cc(=O)oc2cc(C)cc(OCC(=O)Nc3ccc(S(N)(=O)=O)cc3)c12`: the max activation was 24.1% [at 1.2 µM, 100% = signal doubled over neutral wells]. For `Cn1c(=O)c(=O)n(C)c2cc(S(=O)(=O)N3CCN(c4ccc(F)cc4)CC3)ccc21`, the max activation was -17.9% [at 0.046 µM, 100% = signal doubled over neutral wells]. Turning to `CSc1ccc2nnc(-c3cccc(F)c3)n2n1`, the max activation is 16.4%. For `COc1cccc(-c2cc(C(F)(F)F)nc(-n3cncn3)n2)c1`, the max activation is -20.7%.

With `CCN(Cc1ccncc1)C(=O)c1cccc(S(=O)(=O)N2CCCCC2)c1`, the max activation is -18% [at 1.2 µM, 100% = signal doubled over neutral wells]. On to `CC(C)CC#Cc1ccc([C@H]2[C@H]3CN(C(=O)c4cnccn4)CC(=O)N3[C@H]2CO)cc1`, for which the max activation was 35.4% [at 0.015 µM, 100% = signal doubled over neutral wells]. For `COc1ccccc1CNC(=O)CCS(=O)(=O)Cc1ccc(C)cc1` the value was -17.3%; for `Cc1ccc(NC2c3ncccc3C(=O)N2C2CCCCC2)cc1` (stereo not drawn), 28.1%; for `COc1ccc(C2=Nn3c(nnc3-c3ccccc3OC)SC2)cc1OCC1CC1`, -35.7%. Next, `COc1ccc(C(O)c2nccc3cc(OC)c(OC)cc23)cc1OC` (stereo not drawn): 44.3% [at 3.8 µM, 100% = signal doubled over neutral wells]. Next, `COc1ccc(C2=Nn3c(nnc3-c3ccccc3OC)SC2)cc1OC1CCOC1` (stereo not drawn): 43.3% [at 1.2 µM, 100% = signal doubled over neutral wells]; `COc1ccc(-c2nnc(-c3cccs3)o2)cc1OC`: 29.4%. In the case of `COc1ccc(CO/N=C/c2c(C)[nH]c(=O)[nH]c2=O)cc1`, the max activation was 16.7%. Next, `COC(=O)C1C(=O)NC(SC)=C(C#N)C1c1ccccc1` (stereo not drawn): -22.6% [at 0.015 µM, 100% = signal doubled over neutral wells]; `O=C1N(c2ccccc2)c2ccccc2[C@]12C[C@H](O)CO2`: -20.7% [at 0.135 µM, 100% = signal doubled over neutral wells].
